# TSHR antagonist = antagonists of human thyroid stimulating hormone receptor. P16473. TSHR-expressing cells, TSH-stimulated cAMP HTRF, 2 h; hits give low values. activity change, negative = inhibition, % at 11.5 µM. 0.2% of 330,000 active. AID 504810;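 active = activity change below a set negative limit, meaning inhibition stronger than a set level, cut at about -70% in these data; inconclusive = activity change between two set negative limits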; note: % is set by controls: 0 for no effect and ±100 for the full control effect
# Target sequence (P16473 whole entry, looked up): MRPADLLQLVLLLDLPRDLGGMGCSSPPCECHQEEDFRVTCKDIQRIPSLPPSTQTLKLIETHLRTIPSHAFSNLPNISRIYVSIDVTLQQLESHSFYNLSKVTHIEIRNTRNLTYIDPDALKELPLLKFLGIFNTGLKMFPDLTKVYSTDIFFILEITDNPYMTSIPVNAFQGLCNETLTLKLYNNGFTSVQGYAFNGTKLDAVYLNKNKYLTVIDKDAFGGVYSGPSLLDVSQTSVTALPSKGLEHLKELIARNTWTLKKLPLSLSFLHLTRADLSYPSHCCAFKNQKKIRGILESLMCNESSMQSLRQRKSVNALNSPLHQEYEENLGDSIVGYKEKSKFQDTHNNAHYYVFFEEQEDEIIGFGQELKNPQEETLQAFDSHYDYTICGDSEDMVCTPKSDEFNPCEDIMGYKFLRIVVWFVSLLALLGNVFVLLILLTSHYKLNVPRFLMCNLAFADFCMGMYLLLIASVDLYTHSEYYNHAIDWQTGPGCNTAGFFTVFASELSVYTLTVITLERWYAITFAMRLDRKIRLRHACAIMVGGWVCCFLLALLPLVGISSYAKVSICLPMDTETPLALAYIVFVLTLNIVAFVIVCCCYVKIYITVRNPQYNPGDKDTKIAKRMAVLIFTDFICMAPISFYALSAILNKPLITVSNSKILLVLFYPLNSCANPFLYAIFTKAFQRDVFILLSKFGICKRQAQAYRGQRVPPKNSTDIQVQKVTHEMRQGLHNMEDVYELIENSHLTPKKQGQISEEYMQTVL
#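 TSHR-expressing cells were treated with compounds, then stimulated with TSH at EC80 (4nM final) for 2 hours at 37 deg C. Cellular cAMP was measured by HTRF competition between lysate cAMP and cAMP-d2 for a cryptate-labelled anti-cAMP antibody.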
# Rango dissoc inh = prevents RanGTP from dissociating the Rango-importin beta complex. O95149+P62826. Biochemical FRET Rango-importin beta, RanGTP-induced dissociation. Potency, µM (doses to about 46.1 µM), for the others: top-dose activity change, negative = inhibition. 0.071% of 340,000 active. AID 540253; note: potency is the fitted concentration of half-maximal effect; % of control where 0% means no effect; nearly all actives have a fitted effect of over 45% in size
#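 Compounds preincubate 5 min with complex of recombinant Rango and importin beta in PBS with 1 mM DTT. Ran (0.6 uM) loaded with 2 mM GTP plus 0.2 uM RCC1 starts dissociation; FRET is recorded 45 min later.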
# p53 reactivator = restores transcriptional activity of mutant p53. H1299 p53-A138V BP100-luciferase reporter, luminescence, 24 h. Potency, µM (doses to about 92.2 µM), for the others: top-dose activity change, positive = activation, hits mostly activators. 0.063% of 320,000 active. AID 504706; active = well fitted activation curve with a large enough effect; inconclusive = small, poorly fitted or top-dose-only effect; inactive = no such curve, though single readings can be large or run the other way; note: potency is the fitted concentration of half-maximal effect; % of control where 0% means no effect; nearly all actives have a fitted effect of over 45% in size
#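 p53-null H1299 cells stably carrying temperature-sensitive p53-A138V and a BP100-luciferase reporter were pinned with compounds (4-point, 1:5 series) and held 24 hrs at 37 deg C. Luminescence was read 10 min after detection reagent.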
# Rango complex inh = inhibitors of Rango-importin beta complex formation; Q14974; Rango CFP/YFP FRET sensor + importin beta, 45 min; Potency, µM (highest dose often 92.2 µM), without a hit: at the top dose inhibition of complex formation; 0.031% of 340,000 active;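 note: potency is the fitted concentration of half-maximal effect; 0% = DMSO wells and 100% = buffer wells lacking importin beta; nearly all actives have a fitted effect of over 15% in size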
#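 FRET biosensor Rango (snurportin 1 IBB between N-terminal EYFP and C-terminal Cerulean), 50 nM in PBS/1 mM DTT/0.02% Tween-20/0.1% BSA, preincubated 5 min RT with compound; 0.125 microM importin beta added, 45 min RT, CFP/YFP FRET ratio read.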
# pAkt inh = blocks phosphorylation of Akt; Neuro2A IGF-stimulated pAkt S473 HTRF, 20 min; hits give low values; activity change, % for hits at 50 µM; 0.32% of 360,000 active; AID 651550; in the data active = activity change below about -80%; inconclusive = mostly about -51% to -80%; note: % is set by controls: 0 for no effect and ±100 for the full control effect
#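 Neuro2A cells (4,500/well, DMEM with 0.5% FBS) were treated with compound at a single 50 µM final concentration, stimulated with 6 nM IGF for 20 min at 37 °C, and lysed. Phospho-Akt Ser473 was read by HTRF as 665/615 ratio ×10^4.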
# Numbers without * were called inactive; i = inactive; u = inconclusive; x = no result shown; [ ] = dose if it differs, or a comment. Shown are actives, neighbours in structure and some others; about 0.62% of the full set was active somewhere. Unless noted, calls come from the whole dose curve.
SMILES,TSHR antagonist,Rango dissoc inh,p53 reactivator,Rango complex inh,pAkt inh
Cc1ccc2cc(C(c3nnnn3Cc3ccccc3)N3CCc4ccccc43)c(=O)[nH]c2c1 (configuration not stated),0.6,23.1µM*,2.1%,u,i
COc1cc2c(cc1OC)-c1cc(OCCN3CCOCC3)nc(=O)n1CC2,-8.2,8.2µM*,14.5%,u,i
COC(=O)c1[nH]c2ccc(C)cc2c1NS(=O)(=O)c1ccc(F)cc1,34.5,-19.5%,-17.3%,-1.4%,-119.4%*
CC1(C)C(=O)Nc2ccccc2N1C(=O)COC(=O)c1cccs1,-7.0,0.3%,-3.7%,-0.5%,i
CCOC(=O)[C@@H]1[C@H]2COc3ccccc3[C@@H]2N2C(=O)N(c3ccc(Br)cc3)C(=O)[C@]12C,21.9,-13.8%,-1.5%,0.7%,i
Cc1cc(C)cc(NC(=O)/C=C/c2ccc([N+](=O)[O-])s2)c1,-7.8,1.03µM*,u,u,i
COc1ccc(NS(=O)(=O)c2ccc(N)c(C(=O)O)c2)cc1,-2.8,7.9%,0.7%,2.4%,-115.4%*
CCCCOC(=O)CCc1nc2ccccc2[nH]c1=O,-1.9,-7.0%,-1.7%,-0.8%,i
O=C(CN1CCN(Cc2ccc(Cl)cc2)CC1)N/N=C/c1c[nH]c2ccccc12,0.5,-4.0%,-2.2%,-0.2%,i
CNc1c(NC(=O)c2ccc3c(c2)OCO3)c(=O)oc2ccccc12,-135.9*,17.9%,11.2%,4.2%,i
O=c1ccc(-c2ccc(S(=O)(=O)Nc3ccc(F)cc3)s2)n[nH]1,-2.9,10.2%,5.0%,-2.5%,i
C[C@@H](NC(=O)[C@@H]1CCCN1C(=O)[C@@H]1CCCN1C(=O)c1cccs1)c1ccccc1,x,x,x,x,i
CC1=C(C(=O)OCC(Cl)(Cl)Cl)N2C(=O)C(NC(=O)Cc3ccccc3)C2SC1 (configuration not stated),-77.2*,18.4%,-3.5%,1.2%,i
COc1ccc(C(C(=O)NCc2ccccc2)N(C(=O)c2snc(C(N)=O)c2N)C2CCCC2)cc1 (configuration not stated),6.2,-4.1%,-2.2%,-0.6%,i
O=C(CSc1nncs1)N1c2ccccc2Sc2ccccc21,-70.9*,3.8%,1.8%,-6.4%,i
COc1ccc(C(=O)c2c[nH]c(C(=O)NCc3cccnc3)c2)cc1,-14.3,4.1%,4.0%,-1.3%,i
O=S(=O)(Nc1cccc(-n2cnnn2)c1)c1ccccc1C(F)(F)F,-136.0*,0.8%,-2.9%,0.1%,i
COCCN1C(=O)C(=O)/C(=C(/O)c2cccc(S(=O)(=O)N(C)C)c2)C12C(=O)N(C)c1ccccc12 (configuration not stated),-2.7,1.5%,5.3%,3.1%,-107.8%*
COc1ccccc1N1CCN(C(=O)c2cc3n(n2)C(C(F)(F)F)CC(c2ccco2)N3)CC1 (configuration not stated),4.0,-8.5%,-24.5%,0.2%,-106.7%*
O=C(CSC1=NCCS1)N1CCOCC1,-14.0,4.9%,u,5.8%,i
COc1cc2sc3cc(NCc4ccc5c(c4)OCO5)ccc3c(=O)c2cc1OC,-2.3,u,4.7%,u,i
COc1ccccc1CNC(=O)c1cc2sccc2n1C,12.7,0.0%,-3.3%,-2.0%,i
CCOC(=O)N1CCN(Cc2ccc(O)c3ncccc23)CC1,-4.8,-14.4%,2.7%,0.3%,i
Cc1cccc(-n2nc([N+](=O)[O-])c(=NC3CCN(Cc4ccccc4)CC3)n2O)c1,13.8,-0.5%,14.1µM*,-1.5%,i
CCOc1cc(C2C3=C(CCCC3=O)NC3=C2C(=O)CCC3)cc(Cl)c1O,7.9,-9.3%,-10.9%,-1.7%,i
SMILES,TSHR antagonist,Rango dissoc inh,p53 reactivator,Rango complex inh,pAkt inh
Cc1nc2ccc3nc(NC(=O)c4ccc(S(=O)(=O)N5CCOCC5)cc4)sc3c2s1,-11.5,-5.2%,-0.5%,1.4%,-100.3%*
NC(=O)c1c(NC(=O)COC(=O)CSc2nnc(-c3ccc(Cl)cc3)o2)sc2c1CCC2,-13.7,-4.7%,2.1%,-0.8%,-104.3%*
COc1cccc(N2CCN(c3c(C#N)c(C(F)(F)F)nn3C)CC2)c1,-13.0,4.0%,-4.9%,-0.8%,i
c1ccc2c(NCCc3c[nH]c4ccccc34)c3ccccc3nc2c1,0.6,14.6µM*[inhibitor],2.9%,u,i
CCN(c1ccccc1)S(=O)(=O)c1ccc(NC(=O)c2nc(S(C)(=O)=O)ncc2Cl)cc1,-88.9*,9.2%,-17.3%,0.0%,i
COc1ccc(N2CCN(C(=O)CSc3nnc4c(C)cc5ccc(C)c(C)c5n34)CC2)cc1,5.4,-8.3%,-9.3%,4.4%,-118.9%*
CCOc1ccccc1/C=C(/NC(=O)c1ccccc1)C(=O)N1CCCCC1,4.6,7.1%,-1.8%,1.6%,i
Cc1nc2ccc(NC(=O)c3ccc(Cl)c([N+](=O)[O-])c3)cc2s1,-5.9,7.8%,u,-4.2%,i
CCOC(=O)c1ccc(NC(=S)NC(=O)COc2ccccc2)cc1,-4.0,-16.4%,19.2%,-4.7%,i
O=C(Cn1cc(SCc2cccc(Cl)c2)c2ccccc21)N1CCOCC1,-16.8,-10.2%,28.2µM*,-0.5%,i
Cn1cc(/C=C(\C#N)C(=O)Nc2ccccc2O)c2ccccc21,-3.6,18.4µM*[inhibitor],11.4%,u,i
COc1ccc(CC(=O)Nc2nnc(SCc3ccccc3)s2)cc1S(=O)(=O)N1CCOCC1,-18.6,-13.7%,4.6%,-3.8%,-110.2%*
O=C(Nc1nc(-c2ccccc2)cs1)c1ccc(N2CCOCC2)c([N+](=O)[O-])c1,-101.1*,12.9%,u,2.6%,i
O=C(O)CCSc1nc2ccccc2n1Cc1ccccc1,-116.6*,0.8%,1.4%,4.9%,i
CCC(=NCc1ccc(Cl)c(Cl)c1)c1nc(-c2ccco2)oc1O,-1.0,0.4%,-14.1%,4.0%,i
Cc1cc(N2CCC(C)CC2)nc(SCC(=O)c2ccccc2)n1,-15.4,-5.6%,-7.9%,3.0%,i
O=C(NCCCN1CCCC1=O)C(=O)Nc1cccc(F)c1,7.8,1.9%,24.2%,-1.9%,i
CCN1C(=O)C2(C(C#N)=C(N)Oc3cc(C)oc(=O)c32)c2ccccc21 (configuration not stated),-0.4,-14.0%,-1.6%,7.8%,i
CSCCC(NC(=O)OCc1ccccc1)C(=O)O (configuration not stated),-5.2,1.0%,-4.4%,2.7%,-104.4%*
CC[C@@H](C)[C@H]1O[C@]2(CC[C@H]1C)C[C@@H]1C[C@@H](CC=C(C)[C@@H](O[C@H]3C[C@H](OC)[C@@H](O[C@H]4C[C@H](OC)[C@@H](O)[C@H](C)O4)[C@H](C)O3)[C@@H](C)C=CC=C3CO[C@@H]4[C@H](O)C(C)=C[C@@H](C(=O)O1)[C@]34O)O2,-17.8,x,x,x,x

# Source: PubChem BioAssay
